According to PubChem BioAssay AID624169 (The Scripps Research Institute Molecular Screening Center, 2012):
Hit rate of the full screen: of about 360,000 compounds, about 2,400 (0.67%) were called active.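 The calls were made as follows: active = activation above a run cutoff, the mean activation of all tested compounds plus 3 SD (cut at about 14% in these data); inactive = the rest.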 Many of the other results were omitted from the sample, so actives are more common in it than they were.

Biological target: 5-hydroxytryptamine receptor 2A (Mus musculus) (UniProt P35363)
Sequence (P35363 whole entry, looked up): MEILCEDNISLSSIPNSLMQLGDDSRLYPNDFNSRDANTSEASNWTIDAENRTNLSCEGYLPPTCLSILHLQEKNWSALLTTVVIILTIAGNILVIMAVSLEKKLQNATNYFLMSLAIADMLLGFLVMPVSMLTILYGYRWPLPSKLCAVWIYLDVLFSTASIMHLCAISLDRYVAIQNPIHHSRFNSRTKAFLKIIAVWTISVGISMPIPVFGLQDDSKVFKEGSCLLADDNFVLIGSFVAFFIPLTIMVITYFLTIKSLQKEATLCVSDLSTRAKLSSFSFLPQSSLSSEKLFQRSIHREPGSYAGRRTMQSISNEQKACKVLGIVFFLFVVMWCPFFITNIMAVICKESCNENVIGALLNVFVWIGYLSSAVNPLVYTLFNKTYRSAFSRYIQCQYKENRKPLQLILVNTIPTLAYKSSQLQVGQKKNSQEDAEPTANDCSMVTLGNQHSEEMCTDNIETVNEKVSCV
Assay: mouse Htr2a agonists via beta-arrestin recruitment, primary screen, cell-based, luminescence (AID 624169);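 also: 0% = plate median of compound wells and 100% = 30 µM serotonin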
Settings: CHO-K1 mHTR2A beta-arrestin complementation, at 7.6 µM, stronger effect = higher value, percent of 30 µM serotonin response

activation, inactive:
N#Cc1c(-c2ccc(F)cc2)cc(C2CC2)nc1SCC(=O)c1cccs1 4.09%
CCNC(=S)N(CCc1c(C)[nH]c2ccc(C)cc12)Cc1ccco1 -4.57%
Cc1cc([N+](=O)[O-])c(NC2CCCCC2)c([N+](=O)[O-])c1 0.25%
O=C(CSc1nnc(-c2ccncc2)o1)Nc1cccc(Cl)c1 -0.76%
C/C(=N/NC(=O)c1ccc(Br)o1)c1ccc(C)o1 0.28%
O=C(NCc1ccco1)/C(=C/c1ccco1)NC(=O)c1ccccc1 2.71%
CC(=O)Nc1ccc(C(=O)N(C2=NC(C)CS2)c2ccc(Cl)cc2)cc1 (stereo unspecified) -3.34%
O=C(CCC(=O)N1CCN(S(=O)(=O)c2ccc(Cl)cc2)CC1)NCc1cccc(C(F)(F)F)c1 -0.98%
Cc1cc(C(=O)NNS(=O)(=O)c2ccccc2C(F)(F)F)nn1C(C)(C)C -0.74%
Cc1nn(C)cc1S(=O)(=O)N1CCN(c2ccc(F)cc2)CC1 -4.86%
CC(C)CNC(=S)NNC(=O)c1ccccc1OC(F)F 1.02%
N#Cc1c(NC(=O)C2CC(Cl)=CCC2C(=O)O)sc2c1CCCCC2 (stereo unspecified) 5.86%
CN(c1ccccc1)S(=O)(=O)c1ccc(C(=O)N2CCN(c3ccccc3Cl)CC2)cc1 -7.83%
Cc1ccc(Cn2cc(CN3CC(N4CCN(C)CC4)CS3(=O)=O)nn2)cc1 (stereo unspecified) -3.17%
CC(=O)c1cc(CN2CCC(n3nccc3NC(=O)c3ccccc3Cl)CC2)cs1 1.51%
Oc1ccccc1C1=NN(c2ccccc2)C(c2ccccc2)C1 (stereo unspecified) 5.22%
Cc1ccc(CCNC(=O)CN2C(=O)CSc3ccc(S(=O)(=O)N4CCOCC4)cc32)cc1 -3.24%
CC(=O)c1ccc(NC(=O)C(C)OC(=O)c2ccc(NS(=O)(=O)c3ccc4[nH]c(=O)[nH]c4c3)cc2)cc1 (stereo unspecified) -1.56%
O=C(C[C@H]1C[C@@H]2c3cc(NC(=O)C4CCC4)ccc3O[C@@H]2[C@H](CO)O1)NC1CCCCC1 -0.85%
CC(=O)N1c2ccc(S(=O)(=O)N3CCC(C(=O)NCc4ccc(F)cc4)CC3)cc2CC1C (stereo unspecified) 5.7%
Brc1cc(Br)c(Oc2cc(Br)c(Br)cc2Br)cc1Br 4.05%
Cc1ccc(CC2(C)C(=O)Nc3ccc(OC(F)(F)F)cc32)cc1 (stereo unspecified) -3.94%
CCOc1ccc(CN(Cc2ccco2)C(c2cccs2)c2nnnn2C(C)(C)C)cc1 (stereo unspecified) 6.56%
Cc1ccc(NC(=O)CN(C)Cc2ccc(F)cc2)c([N+](=O)[O-])c1 1.68%
CCc1cc(C(c2ccccc2OC)N2CCOCC2)c(NC(=O)c2ccccc2)s1 (stereo unspecified) -2.8%
O=C(COc1ccc2c(c1)CCC2)N1CCN(c2ccc(F)cc2)CC1 -4.42%
NCCCC[C@@H]1NC(=O)[C@H](CCC(=O)O)NC(=O)c2cc([N+](=O)[O-])cc(I)c2NCC[C@@H](C(N)=O)NC1=O -1.82%
COc1ccc(OC)c(C(O)c2ncc(-c3cccc(C(F)(F)F)c3)[nH]2)c1 (stereo unspecified) -2.32%
CSc1ccc(NC(=O)N2CC(C)OC(C)C2)cc1 (stereo unspecified) -3.29%
Cc1ccc(C(=O)OCC(=O)N2CCCCCC2)cc1S(=O)(=O)N1CCOCC1 4.82%
N=C1c2ccccc2-c2ccccc21 3.53%
Cc1ccc(/C=C/C(=O)OCC(=O)NCc2ccc(Cl)cc2)o1 -2.51%
CCOP(=O)(OCC)C(Nc1ccc([N+](=O)[O-])cc1)c1ccc(Cl)cc1 (stereo unspecified) -5.36%
COc1ccc(C(=O)COC(=O)c2ccc3ccccc3n2)cc1 -0.68%
O=C(CN1CCC(O)(c2cccc(C(F)(F)F)c2)CC1)NCCc1ccccc1 -1.29%
CCc1ccc(OCC(=O)N(Cc2ccccc2)C2CCS(=O)(=O)C2)cc1 (stereo unspecified) -6.02%
CCOCCCN1C(=O)C2C(C(=O)Nc3ccc(OCC)cc3)C3C=CC2(O3)C1C(=O)NC1CCCCC1 (stereo unspecified) 6.26%
COc1ccc(N(C(=O)CNC(=O)c2ccco2)C(C(=O)NCC2CCCO2)c2ccccc2)cc1Cl (stereo unspecified) -3.88%
CC(C)NS(=O)(=O)c1ccc(CCC(=O)N2CCOCC2)cc1 -3.51%
CC1C(C)N(C(=O)CCl)c2ccccc2N1C(=O)CCl (stereo unspecified) -1.04%
CCCCN(C(=O)c1ccc(C)o1)c1c(N)n(CCCC)c(=O)[nH]c1=O -12.3%
COCCN(CCOC)S(=O)(=O)NC[C@H]1O[C@@H](n2cnc3c(N)ncnc32)[C@H](O)[C@@H]1O 4.4%
O=C(O)c1ccccc1Cc1ccc(F)c2ccccc12 -0.35%
CCN(CC(=O)Nc1cccc(S(=O)(=O)N2CCCCC2)c1)Cc1ccccc1 -11.3%
Cc1noc(C)c1S(=O)(=O)N(CC(=O)NCc1ccc(Cl)cc1)c1ccc2c(c1)OCO2 10.9%
Cc1ccc(S(=O)(=O)NN=C2CC(C)(C)CC(=O)C2(C)C)cc1 -0.12%
Fc1cccc(Cl)c1COc1ccc(-c2nnco2)cc1 0.11%
CC(C(=O)N1CCc2ccccc21)N(C)CC(=O)Nc1ccc(F)cc1 (stereo unspecified) -3.41%
O=C(O)C1C2C=CC(O2)C1C(=O)Nc1ccccn1 (stereo unspecified) -3.53%
O=C(Nc1cccc(Cc2ccccc2)c1)Nc1ccc2nc([C@@H]3O[C@H](CO)[C@@H](O)[C@H](O)[C@H]3O)[nH]c2c1 -13%
CC(C)COC(=O)n1c(=O)oc2ccc(S(=O)(=O)N3CCCCC3)cc21 0.93%
CCOC(=O)c1cccc(NC(=O)C2CCCN(S(=O)(=O)c3cnc[nH]3)C2)c1 (stereo unspecified) 9.95%
O=S(=O)(Cc1cc(Cl)nc(-c2cccnc2)n1)c1ccccc1 -2.49%
CC1CC(=S)Nc2ccccc2N1Cc1ccccc1 (stereo unspecified) -4.32%
CC(C)Oc1ccc(Cc2n[nH]c(=S)n2Cc2ccccc2)cc1Cl 0.66%
CC(C)(C)NC(=O)NC(=O)CN1CCC(Cc2ccccc2)CC1 0.69%
COc1ccc(S(=O)(=O)NC(C)c2ccccc2)cc1C(=O)N1CCCCC1 (stereo unspecified) 4.88%
CCCOc1ccc(Cc2c(O)nc(N)[nH]c2=O)cc1C 2.5%
Cn1cccc1C(=O)OCC(=O)c1ccc(Br)s1 -5.88%
CCn1cc(-c2cc(C(=O)O)on2)c(C)n1 0.66%
C=CCn1c(=NC(=O)c2ccc(S(=O)(=O)N3CCCC3)cc2)sc2cc(NC(C)=O)ccc21 1.21%
COc1ccc(C(=O)Nc2c(N)nc(SCC(=O)N3CCC(C)CC3)[nH]c2=O)cc1OC 3.82%
CCCC1CCC(=NNC(=S)NCCc2ccccc2)CC1 (stereo unspecified) 0.18%
CCN(CC(=O)Nc1ccccc1OC)C(=O)Cn1cnc2ccccc2c1=O 2.03%
O=C(CSc1nn(-c2ccc(F)cc2)c(=S)s1)NC1CCS(=O)(=O)C1 (stereo unspecified) -0.71%
Cc1c(C(C)(C)O)[nH]c2ccc(C#N)cc12 3.5%
CCOC(=O)[C@]12CCCC=C1N(Cc1ccc3c(c1)OCO3)C(=O)[C@H](CC(=O)N1CCN(C(=O)c3ccco3)CC1)C2 1.52%
Cc1cccc(N2CC(C)Cn3c2nc2c3c(=O)n(CC(=O)OCc3ccccc3)c(=O)n2C)c1 (stereo unspecified) 0.76%
CC(=O)Nc1ccc(OCC(O)CN2CCN(c3ccccc3Cl)CC2)cc1 (stereo unspecified) 2.24%
C#CCSc1nnc(-c2sc3ccccc3c2Cl)o1 3.02%
O=C(CN1CCOCC1)N1CCCc2c1c(=O)oc1ccc(OCc3ccccc3)cc21 -4.24%
Cc1ccc(C(NC(=O)C2CCN(CCOc3ccc(Cl)cc3Cl)CC2)c2ccccn2)cc1 (stereo unspecified) -3.52%

activation, active:
CCn1c(SCC(=O)N2CCCC2=O)nc2ccccc21 15.3%
COc1ccc(/C=N/Nc2ccccc2C(=O)O)cc1 15.9%
Fc1ccc2[nH]c3c(N4CCSCC4)ncnc3c2c1 16.4%
CO/N=C/CC(=O)c1ccc(OC)cc1 21.9%
COC(=O)[C@@]1(Cc2ccc(F)cc2)[C@H]2c3cc(C(=O)N(C)C)n(CCc4c[nH]c5ccc(OC)cc45)c3C[C@H]2CN1C(=O)c1ccccc1 19.8%
O=C(Cc1ccccc1)n1nc(-c2ccccc2)nc1NCc1ccco1 17.4%
O=C(c1ccncc1)N1CCN(c2ccc3ccccc3n2)CC1 25.6%
O=C1CC(c2cccc(Cl)c2)CC(O)=C1C=Nc1ccccc1 (stereo unspecified) 20.8%
CCOc1ccc(/C(O)=C2\C(=O)C(=O)N(c3ccc(OC)cc3)C2c2ccccc2[N+](=O)[O-])cc1 (stereo unspecified) 23.9%
CC(Nc1ccccc1)c1cccnc1 (stereo unspecified) 18.4%
COc1ccc2c(Cl)c(-c3nnco3)sc2c1 15.6%
O=C(c1ccco1)N1CCN(CCOc2ccccc2)CC1 16.4%
COc1ccc(-c2nc3cc([N+](=O)[O-])ccc3o2)cc1OC 15.3%
N#CCSc1nn(-c2ccc(F)cc2)c(=S)s1 15.4%
CCOC(=O)[C@]12CCCC=C1N(Cc1ccc3c(c1)OCO3)C(=O)[C@H](CC(=O)NCc1cccs1)C2 23.4%
Oc1ccc(CN2CCN(c3ncccn3)CC2)cc1 30.1%
O=C(NCc1ccco1)c1cccn2c(=O)c3c4c(sc3nc12)CCCC4 19.5%
Cc1ccc2c(c1)NCC(C(=O)NC1CCC(C)CC1)O2 (stereo unspecified) 16.6%
Cc1ccc(NC(=O)CCOc2ccccc2)cc1S(=O)(=O)Nc1ccccc1Cl 15.2%
